# Measurements as given in PubChem BioAssay AID624296 (National Center for Advancing Translational Sciences (NCATS), 2012).
# Where “and” joins values, the source holds several entries; their conditions need not be identical. Equal entries are not always repeated. The whole screen tested about 350,000 compounds, of which about 9,900 (2.8%) were called active. A call without a number means that no potency is given here. Roughly 15% stayed inconclusive and do not appear here. The call rests on the fitted dose curve; in most records, active means well fitted activation curve with a large enough effect; inconclusive means small, poorly fitted or top-dose-only effect; inactive means no such curve, though single readings can be large or run the other way. Only a selection was taken, and actives are over-represented in it overall. The source holds several records for some structures; these can differ, active in one and inactive in another.
# Experiment: A quantitative high throughput screen for small molecules that induce DNA re-replication in MCF 10a normal breast cells. Further: nearly all actives have a fitted effect of over 50% in size.
# Conditions: MCF 10A DNA re-replication, Hoechst nuclear intensity, 48 h; series mostly up to 46.1 µM
# Potency means the concentration at half of the fitted maximal effect.
row,Compound,Potency
1,COc1ccc(CC(=O)Nc2nc(-c3ccc(F)c(F)c3)cs2)cc1OC,inactive
2,COc1cccc(NC(=O)COC(=O)c2ccc3ccccc3n2)c1,inactive
3,O=C(COC(=O)Cn1[nH]c(=O)c2ccccc2c1=O)Nc1ncc(Cl)cc1Cl,inactive
4,Cc1ccc(CSc2ccc(S(=O)(=O)N3CCCCC3)cn2)cc1,inactive
5,CN(C)C(=O)CCc1ccc2c3c([nH]c2c1)[C@]1(C)[C@@H](C(=O)N2CCOCC2)C[C@H](CC(=O)NCCc2ccccn2)C(=O)N1CC3,inactive
6,COc1ccccc1NC(=O)C1CCCN1S(=O)(=O)c1ccc(Cl)cc1 (stereo unspecified),18.4 µM (active)
7,COc1ccccc1CNC(=O)c1ccc(Cl)c(S(=O)(=O)N2CCCC2)c1,inactive
8,Cc1c(CC(=O)NCCCCCC(=O)O)c(=O)oc2cc3occ(-c4ccccc4)c3cc12,inactive
9,COc1cccc(C(=O)Nc2ccc(NC(=O)c3ccco3)cn2)c1,inactive
10,CCC(=O)Nc1ccc(S(=O)(=O)NCC2CCCO2)cc1 (stereo unspecified),inactive
11,O=C(N/N=C/c1cc2c(cc1Br)OCO2)C1COc2ccccc2O1 (stereo unspecified),inactive
12,COc1cc(NS(=O)(=O)c2ccc(N=Cc3c(C)[nH]n(-c4ccccc4)c3=O)cc2)nc(OC)n1,inactive
13,Cn1c(=O)c2c(ncn2CC(=O)N2CCN(c3ccccc3)CC2)n(C)c1=O,inactive
14,O=C(OC12CC3CC(CC(C3)C1)C2)c1ccc(NCc2cc(O)ccc2O)cc1,inactive
15,CCN(CC)S(=O)(=O)c1cc(C(=O)Nc2cc(S(=O)(=O)N3CCOCC3)ccc2N2CCCC2)ccc1F,inactive
16,NC(=O)c1ccc(N2CCCC2)nc1,inactive
17,FC(F)(F)c1nnc2c3ccccc3c(Cl)nn12,20.6 µM (active)
18,O=C(NC1CCCCC1)c1cc([N+](=O)[O-])ccc1N1CCOCC1,inactive
19,COc1cc(/C=N/NC(=O)Cc2ccccc2)cc(OC)c1OC,inactive
20,CC1CN(C(=O)c2ccc([N+](=O)[O-])s2)CC(C)O1 (stereo unspecified),inactive
21,CN(C(=O)c1cccc(NC(=O)Cc2ccc(NC(=O)C3CCCN(C(=O)C4CCCC4)C3)cc2)c1)C1CCC1 (stereo unspecified),inactive
22,CC(=O)N/N=C/c1cc2c(cc1[N+](=O)[O-])OCO2,inactive
23,CCOC(=O)C1=CN(Cc2ccc(Br)cc2)S(=O)(=O)NC1C (stereo unspecified),inactive
24,O=C1NCC(Nc2ccccc2)C(=O)N1 (stereo unspecified),inactive

row,Compound,Potency
1,CCn1nc(C)c(NC(=O)/C=C/c2ccc(OC)c(COc3ccc(Br)cc3)c2)c1C,8.2 µM (active)
2,Cc1c(C(C)CCCO)oc(=O)c2c1Oc1c(C)c(C(C)C[C@@H](C)O)oc(=O)c1C2 (stereo partly specified),inactive
3,Cc1ccccc1C(=O)Nc1ccc(N2CCCCCC2)cc1,18.4 µM (active)
4,CCn1nc(C)c(/C=N/NC(=O)Cc2ccc(Cl)cc2)c1C,inactive
5,Cn1c(CC(=O)NNC(=O)c2ccccc2F)nc2ccccc21,inactive
6,CCOC(=O)C1=C(CC)Nc2ccccc2N=C1NC(=O)c1cccc(S(=O)(=O)N2CCCC2)c1,23.1 µM (active)
7,O=C(CSc1nnc(-c2ccncc2)o1)Nc1cccc(Cl)c1,inactive
8,COc1cccc2sc(N(CCCN(C)C)C(=O)CCS(=O)(=O)c3ccccc3)nc12,6.51 µM (active)
9,Cc1ccc(SCC(=O)N2CCN(c3ccc(F)cc3)CC2)cc1,inactive
10,O=C1COc2c1ccc(O)c2O,inactive
11,COc1ccc(C(=O)OC(C)C(=O)NC2CCCC2)cc1S(=O)(=O)N1CCOCC1 (stereo unspecified),inactive
12,CC1CCN(c2ccc(C(=O)NCc3ccc4c(c3)OCO4)cc2[N+](=O)[O-])CC1,inactive
13,Cn1c(SCC(=O)Nc2nccs2)nnc1-c1cccnc1,inactive
14,C#CCOCCOCCOCCNc1nc(N2CCN(C(=O)Cn3cc(CCO)nn3)CC2)nc(N2CCN(C(=O)Cn3cc(CCCN=C(N)N)nn3)CC2)n1,inactive
15,COc1ccc2cc(S(=O)(=O)Nc3ccccn3)ccc2c1,inactive
16,Fc1ccc(N2N=C(c3cccs3)CC2c2ccco2)c(F)c1 (stereo unspecified),7.31 µM (active)
17,O=C(Nc1ccc(Cl)c(Cl)c1)N1CC=C(c2ccccc2)CC1,14.6 µM (active)
18,Cc1ccc(OCc2nc(C#N)c(N3CCCC3)o2)cc1,inactive
19,Cc1nnc(OCC(=O)NCCC2=CCCCC2)c2ccccc12,20.6 µM (active)
20,CN1CCN(S(=O)(=O)c2ccc(N3CCN(c4ccccc4O)CC3)c([N+](=O)[O-])c2)CC1,inactive
21,Cc1ccc2c(N)c(C(=O)c3ccccc3)sc2n1,inactive
22,CSCCC(NS(=O)(=O)c1ccc(C)cc1)C(=O)N(C)CC(=O)Nc1ccccc1Br (stereo unspecified),inactive
23,Cc1cccc(NS(=O)(=O)c2ccc(C)c(C(=O)NCC(c3ccccc3)N(C)C)c2)c1 (stereo unspecified),inactive
24,CCOc1cc2ccccc2cc1C(=O)Nc1ccccn1,inactive

row,Compound,Potency
1,CCCN(C(=O)COC(=O)CNS(=O)(=O)c1ccc(NC(C)=O)cc1)C1CCS(=O)(=O)C1 (stereo unspecified),inactive
2,Cc1ccccc1-c1cc(C(=O)NCc2cccs2)n(CC2CC(c3cccnc3)=NO2)n1 (stereo unspecified),inactive
3,O=C(C/C(=N\NC(=O)c1ccccc1Br)C(F)(F)F)c1cccs1,11.6 µM (active)
4,COc1ccc(CCn2c(=N)c(C(=O)NCc3ccco3)cc3c(=O)n4cccc(C)c4nc32)cc1,18.4 µM (active)
5,N#Cc1c(-c2ccccc2)cc(-c2ccccc2)nc1SCC(=O)O,inactive
6,O=C(NCCc1ccc(F)cc1)c1ccc(S(=O)(=O)N2CCCCC2)cc1,inactive
7,CCCCNC(=O)CCn1c(=S)[nH]c2cc3c(cc2c1=O)OCO3,inactive
8,Cc1cccc(-c2ncc(CN3CCC(CO)(CCCc4ccccc4)CC3)cn2)c1,18.4 µM (active)
9,CCOC(=O)/C(C#N)=C/c1cn(CCC(=O)O)nc1-c1ccc(Br)cc1,inactive
10,CC1CCCCC1NCC(=O)Nc1ccccc1C(=O)Nc1ccccc1 (stereo unspecified),inactive
11,OCC1(CO)CC2(C1)CC(CO)(CO)C2,inactive
12,CCCCCCCCNS(=O)(=O)CCNC1CCCCC1,inactive
13,COc1ccc(Cn2cc(CN3CCS(=O)(=O)N(Cc4ccc(-c5cccc(Cl)c5)cc4)C(C)C3=O)nn2)cc1 (stereo unspecified),inactive
14,Cc1ccc(S(=O)(=O)Oc2ccc(/C=N/NC(=O)c3ccncc3)cc2)cc1,inactive
15,CSc1ccc(Cl)c(C(=O)OCC(=O)N2CCNC2=O)c1,inactive
16,CC1CCN(C(=S)NC(=O)c2ccccc2Br)CC1,inactive
17,Oc1c(Cl)cc(Cl)c(Cl)c1Cc1c(O)c(Cl)cc(Cl)c1Cl,inactive and 920 nM (active)
18,CC(=O)N1CCc2ccc(N)cc21,inactive
19,CCOC(=O)N1CCN(C(=O)c2ccccc2N(Cc2ccccc2)S(=O)(=O)c2ccc(OC)cc2)CC1,13 µM (active)
20,CC(C)N(Cc1nnc(-c2ccccc2Br)o1)C(=O)c1cc(Cl)nc2ccccc12,inactive
21,CCn1c(SCC(=O)Nc2nccs2)nnc1-c1ccco1,inactive
22,COc1ccccc1NC(=O)COC(=O)CNC(=O)C1CCCCC1,inactive
23,Nc1ncnc2c1ncn2[C@@H]1O[C@H](CNCc2cccn2-c2nccs2)[C@@H](O)[C@H]1O,inactive
24,Cc1cccc2c1N(CC(=O)OC(C)C)C(=O)C2=O,inactive

row,Compound,Potency
1,O=C(OCC(=O)N1CCc2ccccc21)c1ccc([N+](=O)[O-])cc1,inactive
2,CN1c2ccc([N+](=O)[O-])cc2C(C)(C)C12C=Cc1cc(C(=O)O)ccc1O2 (stereo unspecified),inactive
3,Cc1cccc(NC(=O)CN2CCN(C(=O)C3CCN(C(=O)/C=C/c4ccccc4)CC3)CC2)c1C,inactive
4,Cc1nc2ccccc2c(C(=O)O)c1-c1ccccn1,inactive
5,CCOc1cc(/C=C(\C#N)c2nc(-c3cccs3)c(NC(C)=O)s2)ccc1O,5.8 µM (active)
6,Cc1ccc(NCc2n[nH]c(=S)n2-c2ccccc2)cc1Cl,inactive
7,C=CC[C@H](CC(=O)NCCO)C(=O)N[C@@H](COC(=O)[C@@H](CC=C)Cc1ccc(F)cc1)Cc1c[nH]c2ccccc12,inactive
8,CCc1ccccc1NC(=O)CN(C)C(=O)c1cc(C2CC2)nn1-c1ccccc1,inactive
9,CCC1(C)Cc2c(sc3nc(SC)nc(N)c23)CO1 (stereo unspecified),inactive
10,COc1ccccc1NC(=O)/C=C/C(=O)O,inactive
11,CCOC(=O)C1=C(C)Nc2sc(C(=O)c3ccc(Br)cc3)c(N)c2C1c1ccc(C(=O)OC)cc1 (stereo unspecified),2.91 µM (active)
12,COc1ccc(CNC(=O)COC(=O)c2sccc2C)cc1OC,inactive
13,COc1cccc(/C=C/C(=O)OCC(=O)N2CCN(c3ccccc3)CC2)c1,inactive
14,CC1O[C@H](OC2C(COC3OC(CO)C(O)[C@H](O)C3O)OC(OC3CC[C@]4(C)C(CC[C@@]5(C)[C@@H]4C=C[C@]46OC[C@@]7(CCC(C)(C)C[C@H]74)C(O)C[C@@]56C)C3(C)C)C(O)C2O)C(O)C(O)C1O (stereo partly specified),inactive
15,COc1cc2c(-c3ccc4c(c3)OCO4)c(-c3ccsc3)oc(=O)c2cc1OC,inactive
16,COc1cc(C2CC(=O)Oc3cc(OC)c(OC)c(OC)c32)cc(OC)c1OC (stereo unspecified),inactive
17,COCCCNC(=O)CC1C[C@H](C(=O)N2CCCCC2)[C@@]2(CCc3ccccc3)c3[nH]c4ccccc4c3CCN2C1=O (stereo partly specified),inactive
18,O=S(=O)(NCC1CCCO1)c1ccc2ccccc2c1 (stereo unspecified),2.91 µM (active)
19,CCS(=O)(=O)c1cc([N+](=O)[O-])c(Sc2ccccc2N)s1,inactive
20,CN(C(=O)c1cccc(NC(=O)Cc2ccc(NC(=O)C3CCN(C(=O)C4CCCCC4)CC3)cc2)c1)C1CCC1,inactive
21,O=C(Nc1cccnc1)c1ccc(Cl)c([N+](=O)[O-])c1,20.6 µM (active)
22,O=C(/C=C\c1ccc2c(c1)OCO2)NC1(C(=O)Nc2ccc3c(c2)OCCO3)CCCCC1,inactive
23,O=C(c1ccc(Cl)cc1)c1ccc(OCC(O)CN2CCCCC2)cc1 (stereo unspecified),5.01 µM (active)
24,O=C1CC(c2ccccc2)C(c2ccccc2)=NN1 (stereo unspecified),inactive
